Cruzain noTriton = qHTS Assay for Promiscuous and Specific Inhibitors of Cruzain (without detergent) | Cruzipain (Trypanosoma cruzi), P25779 | purified cruzain, Z-FR-AMC fluorescence, no detergent | Potency, µM, without a hit: max response, negative = inhibition, hits mostly inhibitors | 200,000 tested, 2.3% active;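 also: plate controls were enzyme without inhibitor for no effect and buffer without enzyme for full effect; nearly all actives have a fitted effect of over 40% in size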
Target sequence (P25779 123-467 limits assumed): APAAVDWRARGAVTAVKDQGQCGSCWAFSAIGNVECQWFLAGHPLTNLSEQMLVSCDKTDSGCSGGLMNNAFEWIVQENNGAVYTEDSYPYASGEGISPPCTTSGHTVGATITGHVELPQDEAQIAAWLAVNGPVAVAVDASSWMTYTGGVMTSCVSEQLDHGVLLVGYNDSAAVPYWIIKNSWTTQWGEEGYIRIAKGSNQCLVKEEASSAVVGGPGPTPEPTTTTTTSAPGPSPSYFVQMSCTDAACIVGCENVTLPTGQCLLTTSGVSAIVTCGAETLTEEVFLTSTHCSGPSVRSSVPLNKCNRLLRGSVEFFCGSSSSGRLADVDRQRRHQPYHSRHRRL
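Purified cruzain at 1.5 nM, pre-incubated 15 min with compound at room temperature in 100 mM sodium acetate pH 5.5, 5 mM DTT, 0.00005% Triton X-100. Reaction started with 2 uM Z-FR-AMC; AMC fluorescence increase over 60 s gives rate.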
Cruzain Triton = qHTS Assay for Promiscuous and Specific Inhibitors of Cruzain (with detergent). purified cruzain, Z-FR-AMC fluorescence, 0.01% Triton. Potency, µM, inactives show max response, negative = inhibition, hits mostly inhibitors. AID 1478, 2009. Cruzipain (Trypanosoma cruzi), P25779. 200,000 tested, 0.43% active;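 also: plate controls were neutral wells for no effect and buffer without enzyme for full effect; nearly all actives have a fitted effect of over 40% in size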
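In this qHTS format, compounds are incubated with 1.5 nM cruzain for 15 min at room temperature before 2 uM Z-FR-AMC is added. Release of AMC is followed at 360/450 nm, and progress is taken as the 60 s fluorescence difference.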
Active calls of the source: *; ? = inconclusive. Rows were chosen to be rich in hits. Some 2.4% of all compounds tested hit in one or more screens of this group. Calls follow the shape of the dose curve; as a rule, active = well fitted curve in the direction sought with a large enough effect; inconclusive = small, poorly fitted or top-dose-only effect, or another doubt; inactive = no such curve, though single readings can be large; an effect the other way counts as inactive or inconclusive. Potency is read from the fitted curve at half-maximal effect.

SMILES	Cruzain noTriton	Cruzain Triton
Cc1cccc(N2CC(C)Cn3c2nc2c3c(=O)n(CC(=O)O)c(=O)n2C)c1 (configuration not stated)	-6%	-1%
CCc1cc2c(-c3ccccc3)cc(=O)oc2cc1OC(=O)c1cccs1	-2%	3%
CCc1ccc(NC(=O)C(C)OC(=O)c2cccc(S(=O)(=O)N3CCc4ccccc4C3)c2)cc1 (configuration not stated)	16µM*	-2%
O=C1S/C(=C\c2ccccc2)C(=O)N1CC(O)Cn1c2ccccc2c2ccccc21 (configuration not stated)	32µM*	-4%
COc1ccccc1NS(=O)(=O)c1cccc(C(=O)N/N=C/c2ccc3c(c2)OCCO3)c1	?	-11%
Cn1ncc2c(N3CCN(c4ccccc4Cl)CC3)ncnc21	12%	1%
Cc1cccc(N2CCN(C(=O)C3CCCN(S(=O)(=O)c4ccc(Br)s4)C3)CC2)c1C (configuration not stated)	-6%	-3%
O=C(O)c1ccc(COc2c(F)c(F)c(F)c(F)c2F)o1	16µM*	28µM*
CCCNC(=O)c1ccc2nc(-c3ccccc3)c(-c3ccccc3)nc2c1	?	-9%
CCOc1ccccc1NC(=O)C(NS(=O)(=O)c1cccc2nsnc12)c1ccccc1 (configuration not stated)	-1%	-3%
CCOC(=O)CC(=O)CSc1nc2sc(C)cc2c(=O)n1Cc1ccco1	-16%	-6%
COc1ccc(-c2nnc(SCC(=O)N3CCC(C)CC3)o2)cc1	0%	-3%
Cc1ccc(C(=O)c2ccc([N+](=O)[O-])cc2)cc1	-1%	2%
O=C(Cc1cn2ccsc2n1)Nc1cccc2cnccc12	13µM*	?
CCOC(=O)c1ccc(N2C(=O)c3n[nH]c(-c4cccs4)c3C2c2ccc(Cl)cc2Cl)cc1 (configuration not stated)	20µM*	-1%
Cc1cc2c(=O)n(Cc3ccco3)c(SCC(=O)c3ccc(Cl)s3)nc2s1	25µM*	-8%
O=C(Nc1c(C(=O)O)oc2ccccc12)c1ccc(C(F)(F)F)cc1	-1%	-13%
CCc1cc2c(nc1CC)CCN(CC/C(C)=N/O[C@@H](C)c1cc(-c3c(C)cc(C)cc3C)no1)C2	-2%	-5%
O=C(Cn1cnc2onc(-c3ccc(F)cc3)c2c1=O)N1CCN(c2ccc(F)cc2)CC1	18%	-9%
Cc1cccc(C(=O)N2CCc3cc(CNC(=O)c4cc5ccccc5[nH]4)ccc32)c1	32µM*	-1%
COc1ccccc1/C=C/C=C1N=C(/C=C/c2ccc(Cl)cc2)OC/1=O	16µM*	-21%
O=C1OC(c2ccccc2)=N/C1=C\C=C\c1ccccc1[N+](=O)[O-]	16µM*	13µM*
Cc1nc(SCC(=O)Nc2ccc(F)cc2)c(C#N)c(C)c1CC(=O)c1ccc(Br)cc1	?	-1%
CCc1cccc(NC(=O)c2ccc(CNS(=O)(=O)c3ccc4c(c3)C(C)(C)C(=O)N4C)cc2)c1	20%	-5%
Cc1ccccc1Nc1nc(-c2sc(NC(=O)c3cccc(Cl)c3)nc2C)cs1	6.3µM*	2%
SMILES	Cruzain noTriton	Cruzain Triton
CCC1CCc2c(sc(NC(=O)C3c4ccccc4Oc4ccccc43)c2C#N)C1 (configuration not stated)	7.9µM*	-5%
COc1ccc(C2C(C#N)=C(N)Oc3c2c(=O)oc2ccccc32)cc1Cn1cc([N+](=O)[O-])cn1 (configuration not stated)	25µM*	-4%
COc1cc(N=c2ssnc2Cl)cc(OC)c1	16µM*	-12%
NS(=O)(=O)c1ccc(CCN2C(=O)/C(=C\c3ccc(Cl)cc3)SC2=S)cc1	25µM*	-2%
CC(=O)N/N=C/c1cc(C)n(-c2ccc(Br)cc2)c1C	0%	-4%
Cc1ccc(CNC(=O)c2sc3ccc(S(=O)(=O)N4CCCCC4)cc3c2N)cc1	?	-7%
O=C1O/C(=C/c2ccccc2)N=C1c1ccccc1	16µM*	13µM*
COc1ccc(C2CC(=O)c3c([nH]c(C(=O)OC4CCCCCC4)c3C)C2)cc1OC (configuration not stated)	-6%	-4%
COc1ccc(NC(=O)C2=CC(c3ccc4c(c3)OCO4)=NS(=O)(=O)N2C)cc1	?	-4%
COc1ccc(OC)c(NS(=O)(=O)c2ccc(-c3cc(C)no3)s2)c1	-18%	-5%
Cc1c(CC(=O)NCCc2ccccc2F)c(=O)oc2cc(O)c(Cl)cc12	?	-30%
Nc1ccc2cc3ccccc3cc2c1	13µM*	0%
CCc1ccc(CN(C(=O)c2cc(=O)c3ccc(C)cc3o2)C2CCS(=O)(=O)C2)cc1 (configuration not stated)	35%	-6%
Cc1cc(=O)n(Cc2ccc(F)cc2Cl)c2c1c(C)nn2C	-5%	-2%
CC(NC(=O)Cn1c(=O)oc2cc(S(=O)(=O)N3CCCC3)ccc21)c1ccccc1 (configuration not stated)	?	1%
COC(=O)C1=C(C)N=c2s/c(=C/c3cccs3)c(=O)n2C1c1cccs1 (configuration not stated)	-19%	0%
CC(=O)c1ccc2c(c1)C1C=CCC1C(c1ccncc1)N2 (configuration not stated)	30%	-10%
O=C1C=CC(=O)c2c(O)cccc21	7.9µM*	-20%
O=C(Nc1ccc(N2CCCC2)c(Cl)c1)c1cccc(-c2cc3ccccc3oc2=O)c1	4µM*	-2%
Nc1ccc2ncccc2c1	-7%	2%
Cc1ccc(-c2csc(-c3c(N)c(C(=O)c4ccc5c(c4)OCO5)n4ccccc34)n2)cc1C	3.2µM*	-3%
Cc1ccc(NC(=O)Cn2c(=O)n(Cc3ccc(F)cc3)c(=O)c3cccnc32)cc1C	-3%	-1%
COc1ccc(C2C=C(c3ccccc3)Nc3nc(NC(=O)/C=C/c4ccc(F)cc4)nn32)cc1 (configuration not stated)	-7%	-2%
Cc1nc(-c2ccc(Cl)cc2)sc1CCNC(=O)c1ccco1	-9%	-20%
O=C(COc1ccc2ccccc2c1)NC1CC(=O)N(c2ccccc2)C1 (configuration not stated)	7%	-6%
COc1ccccc1CN(Cc1cc2cc3c(cc2[nH]c1=O)OCCO3)Cc1nnnn1Cc1ccco1	?	-11%
Cc1cccc2nc(-c3cccnc3)c(Nc3ccc(C(C)C)cc3)n12	2%	-8%

Screening data from PubChem BioAssay.
